The nature of experiment [1]: growth inhibition of DIPG glioma cells, dose response, cell-based, SU-DIPG-XVII, MIPE5.0, CellTiter-Glo, qHTS (AID 1347060).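 On AC50: cells exposed to compound for 48 hours before viability readout.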 To be noted: SU-DIPG-XVII viability, CellTiter-Glo ATP luminescence.
A short description of experiment [2]: JHH-DIPG-1 glioma cell viability, MIPE5.0 library, CellTiter-Glo luminescence, qHTS (AID 1347067).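 Further: cells exposed to compound for 48 hours before readout.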 To be noted: JHH-DIPG-1 glioma viability, CellTiter-Glo ATP luminescence.
The nature of experiment [3]: SU-DIPG-XXV glioma cell viability, MIPE5.0 library, qHTS (AID 1347068; cut-off not given, nearly all actives have IC50 up to about 30 µM).

Structures are written as SMILES. Results filed as inconclusive are left out. Activity calls are given as the source filed them. Unless noted, cut-off not given; nearly all actives show AC50 up to about 26 µM.

For the compound `CC(C)(c1ccc(OCC(O)CO)cc1)c1ccc(OCC(O)CCl)cc1` (stereo not drawn), the compound was called inactive in experiment [1], in experiment [2] and in experiment [3].
On to `CCS(=O)(=O)N1CCC(C(C)n2c(C)c(C(=O)NCc3c(OC)cc(C)[nH]c3=O)c3ccccc32)CC1` (stereo not drawn), for which the compound was called inactive in experiment [1], in experiment [2] and in experiment [3].
As for `Cc1onc(-c2ccc(F)cc2)c1COc1ccc(C(=O)N2CCS(=O)(=O)CC2)cn1`, the result in experiment [1], in experiment [2] and in experiment [3] was inactive.
For `C[C@@H]1CC(=O)Nc2cccc(-c3ccc4c(c3)c(-c3cnn(C)c3)nn4C)c2N1`, the call in experiment [1] and in experiment [3] was inactive.
Consider `Cn1ncnc1[C@H]1c2n[nH]c(=O)c3cc(F)cc(c23)N[C@@H]1c1ccc(F)cc1`, for which the AC50 in experiment [1] was 0.742 µM (active). The compound was called inactive in experiment [2] and in experiment [3].
For the compound `O=C(CCNC(=O)c1ccc(OC(F)(F)F)cc1)N[C@@H]1CCCc2ccccc21`, the AC50 in experiment [1] was 20.9 µM (active); in experiment [2], 8.33 µM (active). Moreover, in experiment [3], the call was inactive.
For the compound `NC(=O)C1=C(O)[C@@]2(O)C(=O)C3=C(O)c4c(O)cccc4C[C@H]3C[C@H]2CC1=O`, the AC50 was 18.6 µM (active) in experiment [1] and 14.8 µM (active) in experiment [2]. Also, the compound was classed as inactive in experiment [3].
In the case of `CSc1ccc(C(=O)/C=C/c2cc(C)c(OC(C)(C)C(=O)O)c(C)c2)cc1`, the call in experiment [1] and in experiment [3] was inactive.
Turning to `CCCOc1ccc(CCc2nc3cc(-c4c(C)noc4C)ccc3n2CCN2CCOCC2)cc1`, the compound was called inactive in experiment [1] and in experiment [3]. In experiment [2], the AC50 is 20.9 µM (active).
Take `C=C1CCC[C@]2(C)C=C3OC(=O)C(C)=C3C[C@@H]12`: the outcome in experiment [1], in experiment [2] and in experiment [3] was inactive.
`CCn1c(N)c(C(=O)NC)c(=O)c2ccc(C#CC(C)(O)COC)nc21` (stereo not drawn): the AC50 in experiment [1] is 20.9 µM (active). The compound was called inactive in experiment [2] and in experiment [3].
For `N#Cc1cccnc1N1CCN(C(=O)c2cccc(Cc3n[nH]c(=O)c4ccccc34)c2)CC1`, the AC50 in experiment [1] was 0.059 µM (active). Moreover, in experiment [3], the compound was called inactive.

These data come from PubChem BioAssay.
